Records with an inconclusive call do not appear. A call without a number means that no potency is given here. The source made the active and inactive calls. The call rests on the fitted dose curve.
Test: Confirmatory qHTS to identify inhibitors of SARS-CoV-2 cell entry (AID 1645844); further: nearly all actives have a fitted effect of over 45% in size
Conditions: SARS-CoV-2 pseudotyped particle cell entry, luciferase; series mostly up to 57.2 µM
In short: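 HEK293-ACE2 cells (Expi293F stably expressing human ACE2) were pretreated with compounds for 1 hr at 37C, then infected with MLV-based particles carrying Wuhan-Hu-1 spike (C-terminal 19-aa truncation). Luciferase luminescence read after 48 hr; normalized to spike PP (100%) and bald PP (0%).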
Potency means the concentration at half of the fitted maximal effect.

Compound	Potency
CCc1cc(C(N)=O)ccc1-n1nc(C(C)C)c2c(-n3cnc(-c4cnn(C)c4)c3)ccnc21	10.8 µM (active)
COc1ccc(S(=O)(=O)N2CCc3cccc(-c4ccncc4)c32)cc1	0.961 µM (active)
Cc1nnc(C[C@@H]2C=C(c3ccc(Cl)cc3)c3ccccc3-n3c(C)nnc32)o1	inactive
Cn1cc(C2=C(c3cn(C)c4cc([N+](=O)[O-])ccc34)C(=O)NC2=O)c2ccccc21	1.71 µM (active)
COc1cc(F)ccc1-c1ncnc(Nc2cccc(CS(C)(=N)=O)c2)n1 (centres undefined)	3.83 µM (active)
C[C@H]1[C@H](O)[C@@H](C)/C=C/C=C/CC/C=C/C=C/C=C/C=C/[C@H](O[C@@H]2O[C@H](C)[C@@H](O)[C@H](N)[C@@H]2O)C[C@@H]2O[C@](O)(C[C@@H](O)[C@H](O)CC[C@@H](O)C[C@@H](O)C[C@@H](O)CC(=O)O[C@H]1C)C[C@H](O)[C@H]2C(=O)O	9.61 µM (active)
O=C1NC(=O)[C@@H](c2c[nH]c3ccccc23)[C@H]1c1cn2c3c(cccc13)CCC2	7.64 µM (active)
CN(C)CCCOc1ccc(-c2ccc3ncc4c(c3c2)n(C2CCOCC2)c(=O)n4C)cn1	5.91 µM (active)
COc1cccc2c1C(=O)c1c(O)c3c(c(O)c1C2=O)C[C@@](O)(/C(CO)=N/NC(=O)CCCCCN1C(=O)C=CC1=O)C[C@@H]3O[C@H]1C[C@H](N)[C@H](O)[C@H](C)O1	0.429 µM (active)
C=CC(=O)N1CC[C@@H](Oc2nc(Nc3ccc(N4CCC(N5CCN(C)CC5)CC4)cc3)c(C(N)=O)nc2CC)C1	2.35 µM (active)

Test: Cytotoxicity counterscreen for inhibitors of SARS-CoV-2 cell entry (AID 1645845); further: nearly all actives have a fitted effect of over 50% in size
Conditions: cell viability (SARS-CoV-2 entry assay cells); series mostly up to 57.1 µM
In short: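 Expi293F/hACE2 cells seeded overnight; cpd pin-transferred in DMSO, 1 h preincubation, + media, 48 h 37 C 5% CO2; ATPLite 1step luminescence; normalized to cells and no cells.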

Compound	Potency
Cc1c(F)ccc(C(=O)Nc2cc([N+](=O)[O-])ccc2N2CCN(C)CC2)c1Cl	inactive
CCn1c(=O)c(-c2ccc(-c3cncs3)cc2Cl)cc2cnc(Nc3ccc(N4CCN(C)CC4)cc3)nc21	inactive
Cn1cc(/C=C/C(=O)c2cccc(F)c2)cc1/C=C/C(=O)NO	inactive
Cc1ccc(C(=O)Nc2ccc(Oc3cc4cnn(C)c4cc3-c3cn[nH]c3)c(F)c2)c(=O)n1-c1ccc(F)cc1	inactive
CN(C)Cc1cccc(N=C(c2ccccc2)c2c(O)[nH]c3cc(C(N)=O)ccc23)c1	inactive
O=C(O)/C(S)=C/c1ccc(I)cc1	inactive
NC(=O)c1cnc2[nH]ccc2c1NC1C2CC3C[C@H]1CC(O)(C3)C2 (some centres undefined)	inactive
Nc1cc(C(F)(F)F)c(-c2nc(N3CCOCC3)nc(N3CCOCC3)n2)cn1	10 µM (active)
O=c1c(-c2ccc(O)cc2)coc2cc(O[C@@H]3O[C@H](CO)[C@@H](O)[C@H](O)[C@H]3O)ccc12	inactive
CC(C)NC(=O)N1CC[C@H](N=C2Nc3cc(F)ccc3N(CC(F)F)c3ccc(Cl)cc32)C1	inactive
O=C(C(c1ccccc1)c1ccccc1)N1CCN(CC(O)COc2cccc3ncccc23)CC1 (centres undefined)	inactive
Cc1nc(NC(=O)N2CCC[C@H]2C(N)=O)sc1-c1csc(C(C)(C)C)n1	inactive
Cc1noc(C)c1-c1ccc(-c2cc(C(N)=O)c(NC(N)=O)s2)c(O[C@H]2CCNC2)c1	inactive
CO[C@H]1/C=C/O[C@@]2(C)Oc3c(C)c(O)c4c(O)c(c5c(nc6cc(C)ccn65)c4c3C2=O)NC(=O)/C(C)=C\C=C\[C@H](C)[C@H](O)[C@@H](C)[C@@H](O)[C@@H](C)[C@H](OC(C)=O)[C@@H]1C	inactive
Cc1nn(C)c(COc2ccc(N3CCN(S(=O)(=O)N(C)C)CC3)cc2)c1-c1cccc2c(CCCOc3cccc4ccccc34)c(C(=O)O)n(CCN3CCOCC3)c12	inactive
CCCC1(CCC)CCC2(CCN(CCCN(CC)CC)C2)CC1	7.08 µM (active)
Cc1cc(-n2c(=O)ccc3cnc4[nH]ccc4c32)ccc1F	inactive
NC[C@@](O)(c1ccc(Cl)cc1)c1ccc(-c2cn[nH]c2)cc1	28.2 µM (active)
Cn1cc(-c2cnc3ccc4ccc(CS(=O)(=O)NCc5ccccn5)cc4c(=O)c3c2)cn1	inactive
O=C(Nc1cnccc1Cl)N1CCN(Cc2ccc3c(c2)OC(F)(F)O3)CC1	inactive
COc1cc(=C2C=c3ccccc3=N2)[nH]/c1=C/c1[nH]c(C)cc1C	10 µM (active)
CN1C(=O)N(c2cc(Cl)cc(Cl)c2)C(=O)[C@]12CN(Cc1cc(C(=O)O)cs1)C[C@H]2c1ccc(C#N)cc1	inactive
O=C(Cc1cccc(OC(F)(F)F)c1)Nc1ccc(CCCCc2nnc(NC(=O)Cc3ccccn3)s2)nn1	inactive
CNc1ncc2cc(-c3cc(NC(=O)NCCC(C)(C)C)c(F)cc3C)c(C)nc2n1	inactive
CCO[C@@H]1OC(=O)C[C@@H]1NC(=O)[C@@H]1CCCN1C(=O)[C@@H](NC(=O)c1ccc(N)c(Cl)c1)C(C)(C)C	inactive
C=C1C(=O)O[C@H]2C[C@H](C)C(/C=C/C(C)=O)=CC[C@H]12	31.6 µM (active)
CCn1nc(C2CCN(C(=O)CCO)CC2)nc1-c1cnc(N)c(-c2nnc(C(C)(C)C)o2)n1	inactive
CCOC(=O)N[C@@H]1CC[C@@H]2[C@@H](C1)C[C@H]1C(=O)O[C@H](C)[C@H]1[C@H]2/C=C/c1ccc(-c2cccc(F)c2)cn1	inactive
Cn1ncc(Cl)c1-c1cc(C(=O)N[C@H](CN)Cc2cccc(F)c2)sc1Cl	inactive
